Tests used:
Assay in all cases: PBM binding z-score (relative to random genomic background probes); higher = stronger binding; sequences stand for … in GC…GCGATTGACAGCGTAGAATGAAGG
[1] = tested on: LXRa:RXRa (NR concentration 270 nM, RXRa partner concentration 90 nM)
Outline: (§1)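 Ligand-free nuclear receptor dimers were bound for 1 h to custom Agilent 4×180K protein-binding microarrays. Detection used antibodies against each partner (one per run). Binding z-scores rest on regression-normalized fluorescence, with random background probes as the reference.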

[2] = tested on: LXRa homodimer (NR concentration 270 nM)
Outline: as §1

[3] = tested on: LXRb homodimer (NR concentration 270 nM)
Outline: as §1

[4] = tested on: PPARg:RXRa (NR concentration 180 nM, RXRa partner concentration 90 nM)
Outline: as §1

[5] = tested on: PPARg:RXRa 270nM:90nM, anti-RXR (NR concentration 270 nM, RXRa partner concentration 90 nM)
Outline: as §1

[6] = tested on: PPARg:RXRa 30nM:10nM, anti-RXR (NR concentration 30 nM, RXRa partner concentration 10 nM)
Outline: as §1

[7] = tested on: PPARg:RXRa 90nM:30nM, anti-RXR (NR concentration 90 nM, RXRa partner concentration 30 nM)
Outline: as §1

[8] = tested on: PPARg:RXRa DBDmut IVT, anti-RXR (DBD mutation: RXRa K156A/R161A, NR concentration 270 nM, RXRa partner concentration 90 nM)
Outline: as §1

[9] = tested on: PPARa:RXRa (NR concentration 270 nM, RXRa partner concentration 90 nM)
Outline: as §1

Sequence	PBM binding z-score [1]	PBM binding z-score [2]	PBM binding z-score [3]	PBM binding z-score [4]	PBM binding z-score [5]	PBM binding z-score [6]	PBM binding z-score [7]	PBM binding z-score [8]	PBM binding z-score [9]
CAAACTAGGTCAAGGTCTAAGTCGGTTTGTGCCA	2.44	0.318	0.246	8.27	7.05	5.25	6.46	8.12	
CAAACCAGGTCACAGAGGTCAAAGTCCGTGCGTA	6.8	7.74	2.6	8.73	7.69	5.28	7.12	6.56	
CGAACTAGGTCACCCAGGACAGTGAATACATTGA	2.03	0.478	-0.274	8.33	6.66	4.23	6.12	8.48	
GATACGGGGTCAAGGCCAGAGTACGCGTATTGAT	6.02	0.0824	0.667	8.92	8.33	5.85	7.78	4.87	
AATACAGGGTAACTAGGCCAGAGTAGGTACGAAT	0.106	-0.23	-0.0777	2.82	2.44	0.877	1.88	3.4	
CGAACTAGGTCGAGGACAGTGAATCTCCGCACGC	-0.0944	-0.716	-0.651	2.03	1.98	0.0747	1.23	5.71	
AGCGAAAGGTCGAGGTGAGTATAGAGAAAGGGAA	3.18	-0.189	-0.246	3.81	4.31	1.4	3.37	0.228	
CGAACTAGGTCATCCAGGACCGTGAATACATTGA	2.19	0.428	-0.349	7.13	6.1	3.53	5.78	8.24	
AATACAGGGTCACGAGGCCAGAGTAGGTACGAAT	6	1.22	0.897	8.68	7.43	4.39	6.65	3.9	
CGTCCAAGGTTAAGGTCAGTGAAAGAGACTCGAA	3.28	0.367	-0.224	2.06	2.6	0.541	1.49	1.47	
CGTACAAGGTCAAAGGTCAGTGAAGAGATGACGG		3.43	2.4		10.1	11.2	11.9	5.32	7.11
